High-throughput results deposited in PubChem BioAssay by several laboratories.
COUP-TFII inh: NR2F2 transcriptional activity inhibitors, primary screen, cell-based, luciferase reporter, HEK293T, luminescence. inhibition, % at 8.6 µM. COUP transcription factor 2 (Homo sapiens), P24468. 0.7% of 370,000 active. HEK293T NGFI-A luciferase reporter;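 active means inhibition above a per-plate cutoff, mean inhibition of test wells between control levels plus 3 SD, cut at about 38% in these data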;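 further: cells cotransfected with COUP-TFII expression vector driving the NGFI-A reporter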
SRC3 inh: SRC3 coactivator transcriptional activity inhibitors, primary screen, cell-based, luminescence. inhibition, % at 3.6 µM. HEK293 GAL4-SRC3 luciferase reporter. 0.17% of 360,000 active;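 active means inhibition above a per-campaign cutoff, the mean of all compounds plus 3 SD, cut at about 60% in these data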;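 further: higher means less SRC3-driven luciferase light from the GAL4 reporter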
SRC2 inh: inhibition of GAL4-SRC2 driven luciferase reporter, primary screen, SRC2 inhibitor project, cell-based, luminescence | Nuclear receptor coactivator 2 (Homo sapiens), Q15596 | HEK293 GAL4-SRC2 luciferase reporter | inhibition, % at 9 µM | 0.17% of 370,000 active | AID 651957, 2012;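 active means inhibition above the mean inhibition of all tested compounds plus 3 SD, set per campaign, cut at about 52% in these data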
NCOA1 inh: SRC1 coactivator transcriptional activity inhibitors, primary screen, cell-based, luminescence; HEK293 GAL4-SRC1 luciferase reporter; 0.12% of 360,000 active; Nuclear receptor coactivator 1 (Homo sapiens), Q15788; inhibition, % at 3.6 µM;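 active means inhibition above the campaign mean plus 3 SD, with each screening campaign given its own cutoff, cut at about 60% in these data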
Gli-Sufu antag: Gli-Sufu pathway antagonists, primary screen, luciferase luminescence, Sufu-KO-LIGHT cells, uHTS; Sufu-KO-LIGHT fibroblasts, Gli luciferase reporter luminescence; inhibition, % at 5 µM; 0.74% of 340,000 active;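 active means inhibition above about 55%, limit read from the data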
LRH-1 inv ag: LRH-1 (NR5A2) inverse agonists, primary screen, cell-based, luminescence, HEK293T, StAR-luciferase reporter; LRH-1 transfected, 24 h; inhibition, % at 3.6 µM; 0.13% of 360,000 active; AID 602396, 2012;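 active means inhibition above the mean inhibition of all tested compounds plus 3 SD, cut at about 73% in these data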
VP16 Luc counter: Gal4-VP16 luciferase reporter inhibitors, counter-screen for COUP-TFII antagonist project, cell-based, luminescence, HEK293. shares compounds with COUP-TFII inh. inhibition, % at 8.5 µM. 25% of 2,500 active. AID 687007, 2013; in the data active means inhibition above about 13%
NR2F2 inh conf: NR2F2 transcriptional activity inhibitors, confirmation, cell-based, luciferase reporter, HEK293, triplicate; shares compounds with COUP-TFII inh; HEK293 NGFI-A luciferase reporter, luminescence; AID 687008, 2013; inhibition, % at 8.5 µM; 45% of 2,500 active;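 active means mean inhibition over three repeats above a set limit taken from the earlier primary screen, cut at about 38% in these data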
Large screens that a line does not name were inactive (follow-up assays come after a bar, where shown). Compounds with a hit are over-represented: about 1.3% of the library has one in this group of screens.

COc1ccc(C2CC(=O)C(c3ccc(Cl)c(Cl)c3)=CN2Cc2ccccc2)cc1 (stereo unspecified)	none (no result: SRC3 inh, NCOA1 inh, Gli-Sufu antag, LRH-1 inv ag)
COc1ccc(Cl)cc1-c1cc(C(=O)Nc2ccc(C)c(NS(C)(=O)=O)c2)[nH]n1	COUP-TFII inh 38 (no result: Gli-Sufu antag) | VP16 Luc counter inactive | NR2F2 inh conf inactive
COc1cccc(N2CCN(c3ncnc4c3[nH]c3ccccc34)CC2C)c1 (stereo unspecified)	COUP-TFII inh 76, SRC2 inh 61 (no result: SRC3 inh, NCOA1 inh, Gli-Sufu antag, LRH-1 inv ag) | VP16 Luc counter 19 | NR2F2 inh conf 84
CCCCCCCCN1C(=O)[C@@H](CC(=O)NCc2cccs2)C[C@@]2(C(=O)OC)C1=C[C@H](COCc1ccccc1)O[C@@H]2C	none (no result: SRC3 inh, NCOA1 inh, Gli-Sufu antag, LRH-1 inv ag)
CC(=O)Oc1ccc2c(c1)OC(c1ccccc1)CC21CC(C)(C)NC(=S)N1 (stereo unspecified)	none
O=C(c1ccccc1)c1c2c(cc3sc4ccccc4[n+]13)-c1cccc3cccc-2c13	COUP-TFII inh 49, Gli-Sufu antag 76 | VP16 Luc counter inactive | NR2F2 inh conf 57
Cc1ccc(S(=O)(=O)NCc2ccc(C(=O)N3CCN(c4ccc([N+](=O)[O-])cc4)CC3)cc2)cc1	COUP-TFII inh 55 | VP16 Luc counter inactive | NR2F2 inh conf 66
CCc1nc2ccccc2c(C(=O)OCC(=O)Nc2cccc(S(=O)(=O)NC3=NCCCCC3)c2)c1C	COUP-TFII inh 64.3 | VP16 Luc counter inactive | NR2F2 inh conf inactive
NC(=Nc1cccc(F)c1)NC(=O)OCc1ccccc1	none (no result: SRC3 inh, NCOA1 inh, Gli-Sufu antag, LRH-1 inv ag)
C[n+]1c(-c2ccccc2)cc2c(=Cc3ccc([N+](=O)[O-])cc3)c3ccccc3n21	none
Cc1cccnc1NC(=O)C1CCN(S(=O)(=O)c2c(C)noc2/C=C/c2ccco2)CC1	none
CC(SCc1ccccc1)C(=O)Nc1ccc(F)cc1 (stereo unspecified)	none
COc1ccc(CCNC(=S)N2CCC(C(=O)c3ccc(F)cc3)CC2)cc1OC	COUP-TFII inh 43.2 | VP16 Luc counter inactive | NR2F2 inh conf inactive
O=C(c1cccc(S(=O)(=O)N2CCOCC2)c1)N1CCN(C/C=C/c2ccccc2)CC1	none
C=CCN1[C@@H](C)COc2cc(N3CCCC3)ccc2S1(=O)=O	none (no result: SRC3 inh, NCOA1 inh, Gli-Sufu antag, LRH-1 inv ag)
O=C(CSc1nnc(-c2cccnc2)s1)Nc1ccnc2ccccc12	COUP-TFII inh 65.3 | VP16 Luc counter inactive | NR2F2 inh conf 62.4
CCCCCCCCn1ccc(=N)cc1	COUP-TFII inh 42 | VP16 Luc counter inactive | NR2F2 inh conf inactive
CCCOc1ccc(CSc2nc3ccccc3[nH]2)cc1	COUP-TFII inh 38 | VP16 Luc counter inactive | NR2F2 inh conf inactive
COc1ccc(CC(=O)Nc2cccc(SC)c2)cc1OC	COUP-TFII inh 41 | VP16 Luc counter 17 | NR2F2 inh conf 38
CC(C)C(NC(=O)[C@H](Cc1ccc(O)cc1)NC(=O)OC(C)(C)C)P(=O)(O)OC(Cc1ccccc1)C(=O)O (stereo partly specified)	none (no result: SRC3 inh, SRC2 inh, NCOA1 inh, Gli-Sufu antag, LRH-1 inv ag)
O=c1cc(N2CCN(c3ccccc3)CC2)[nH]c(=O)n1-c1ccccc1Cl	none
CCOC(=O)N1C/C(=C\c2ccccc2)C(=O)/C(=C/c2ccccc2)C1	none
Cc1cc2c(NCc3ccccc3)ncnc2s1	COUP-TFII inh 49.2 | VP16 Luc counter inactive | NR2F2 inh conf inactive
CC(C)Cn1c(N)c(C(=O)COC(=O)CC23CC4CC(CC(C4)C2)C3)c(=O)n(C)c1=O	COUP-TFII inh 45.4 | VP16 Luc counter inactive | NR2F2 inh conf 57.2
COC(=O)c1c(NC(=O)CCCC(=O)O)sc(C)c1C	none
Cc1cc2c(=Cc3ccc(N(C)C)cc3)c3ccccc3n2[n+]1C	COUP-TFII inh 75, Gli-Sufu antag 83, LRH-1 inv ag 76 | VP16 Luc counter inactive | NR2F2 inh conf 63
O=C1NCCN1CCN1CCC(c2cn(-c3ccc(F)cc3)c3ccc(Cl)cc23)CC1	COUP-TFII inh 43 (no result: SRC3 inh, NCOA1 inh, Gli-Sufu antag, LRH-1 inv ag) | VP16 Luc counter inactive | NR2F2 inh conf inactive
